{"source": "PubChem BioAssay AID652067", "about": "(The Scripps Research Institute Molecular Screening Center, 2013)", "note": "The campaign covered roughly 370,000 compounds. About 5,400 (1.5%) were called active. This is one part of a sample in which actives are shown more often than they occur.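 How the source made its calls: active means activation above the mean of all tested compounds plus 3 SD (cut at about 5.5% in these data); inactive means the rest.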"}
{"tested_on": "DAF-12 nuclear receptor (Haemonchus contortus)", "test": "hcDAF-12 driven luciferase reporter activation – cell-based, luminescence, HEK293, lit1-tk-luc reporter, primary screen (AID 652067);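 further: 100% = response to 3 µM Δ7-dafachronic acid high control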", "conditions": "HEK293 hcDAF-12 lit1-tk-luc reporter, at 6.8 µM, active compounds read high, 0% DMSO, 100% Δ7-dafachronic acid"}
{"smiles": "Cc1ccc(Cn2cc(CN3[C@@H](C)COc4cc(Br)ccc4S3(=O)=O)nn2)cc1", "activation": "-3.6% (inactive)"}
{"smiles": "CCOC(=O)c1c(NC(=O)C(C)Sc2c[nH]c3ccccc23)sc2c1CCC2", "note": "(stereo unspecified)", "activation": "5.61% (active)"}
{"smiles": "CCCC[C@H]1C2CC(OC(=O)NCc3ccccc3)C(C2)[C@H]2CCCCN21", "note": "(stereo partly specified)", "activation": "0.87% (inactive)"}
{"smiles": "O=C(Cn1ccc([N+](=O)[O-])n1)NCc1cccs1", "activation": "10.1% (active)"}
{"smiles": "CN(C)c1ccc(NC(=O)NC2CCCCN(Cc3ccc(Cl)cc3)C2=O)cc1", "note": "(stereo unspecified)", "activation": "-0.06% (inactive)"}
{"smiles": "C/C(=N/NC(=O)c1ccc(Br)o1)c1ccc(C)o1", "activation": "8.8% (active)"}
{"smiles": "CC1CCCCN1CCCNC(=O)Cn1ncc2c([nH]c3ccccc32)c1=O", "note": "(stereo unspecified)", "activation": "0.15% (inactive)"}
{"smiles": "Cc1cccc(C)c1NC(=O)CSc1nc2c([nH]1)c(=O)n(C)c(=O)n2C", "activation": "-0.94% (inactive)"}
{"smiles": "CCc1cc2c(=O)c(-c3nc4ccccc4n3C)c(CCCC(=O)O)oc2cc1OC(=O)C(C)(C)C", "activation": "-0.74% (inactive)"}
{"smiles": "COC(=O)c1cc(N2CCNCC2)nc2ccccc12", "activation": "0.41% (inactive)"}
{"smiles": "NNc1nc2c(Cl)cccc2s1", "activation": "10% (active)"}
{"smiles": "Cc1cc(C)cc(NC(=O)N2CCC(N(C)CCC(C)C)CC2)c1", "activation": "-0.86% (inactive)"}
{"smiles": "COc1ccccc1NC(=O)c1cc(Cl)nnc1Cl", "activation": "1.71% (inactive)"}
{"smiles": "CCOC(=O)c1cc2ccccc2n1CC(=O)c1ccccc1", "activation": "1.16% (inactive)"}
{"smiles": "Cc1ccnc(NC(=O)C(C)N2C(=O)c3ccccc3C2=O)c1", "note": "(stereo unspecified)", "activation": "-0.09% (inactive)"}
{"smiles": "CCc1ccc(-c2cc(C(=O)NN3CCN(C)CC3)c3ccccc3n2)cc1", "activation": "6.67% (active)"}
{"smiles": "COC(=O)[C@]12C[C@H](CC(=O)N3CCOCC3)C(=O)N(Cc3ccc(Cl)cc3Cl)C1=C[C@H](C(C)C)O[C@@H]2C1CC1", "activation": "-0.53% (inactive)"}
{"smiles": "Cc1ccc(SCCC(=O)NCc2ccccn2)cc1", "activation": "0.97% (inactive)"}
{"smiles": "Cc1cc(=O)[nH]c(SCC(=O)Nc2ccc(Cl)cc2C)n1", "activation": "-1.08% (inactive)"}
{"smiles": "COP(=O)(O)CNC(=O)OCc1ccccc1", "activation": "-1.19% (inactive)"}
{"smiles": "CC(=O)C1=C(C)N(Cc2ccccc2)C(=S)NC1c1cccc(Br)c1", "note": "(stereo unspecified)", "activation": "1.52% (inactive)"}
{"smiles": "CN(C)Cc1cn(-c2ccc(-c3noc4c3C(=O)N(CC(=O)N3CCOCC3)CC4)cc2)nn1", "activation": "2.44% (inactive)"}
{"smiles": "O=C(NC1CCCCN(Cc2ccc(Cl)cc2)C1=O)c1ccc(Br)cc1", "note": "(stereo unspecified)", "activation": "-2.55% (inactive)"}
{"smiles": "Fc1ccc2cnc(-c3ccccc3)cc2c1", "activation": "6.9% (active)"}
{"smiles": "O=C(N1CCOCC1)N(Cc1ccccc1)c1ccccn1", "activation": "-1.16% (inactive)"}
{"smiles": "CCOc1ccc2nc(Cl)c(C3CC(c4ccccc4)=NN3C(=O)c3cccs3)cc2c1", "note": "(stereo unspecified)", "activation": "-2.57% (inactive)"}
